From PMC7862700, “An all-to-all approach to the identification of sequence-specific readers for epigenetic DNA modifications on cytosine” come the findings set out here.

Test in all cases: DAPPL (digital affinity profiling via proximity ligation, sequencing); 10 mM Tris-HCl pH 7.5, 50 mM NaCl, 1 mM DTT, 4% glycerol, room temperature, 30 min; GST-TFs on glutathione beads, 16-mer random dsDNA library, 0.1% formaldehyde crosslink after washing; high values mean tight binding
Common to all, as to conditions: protein: recombinant; tags: N-terminal GST; dsDNA, one strand shown

One experiment deals with T1, FLI1 (Homo sapiens, UniProt Q01543 1-452).
T1 sequence: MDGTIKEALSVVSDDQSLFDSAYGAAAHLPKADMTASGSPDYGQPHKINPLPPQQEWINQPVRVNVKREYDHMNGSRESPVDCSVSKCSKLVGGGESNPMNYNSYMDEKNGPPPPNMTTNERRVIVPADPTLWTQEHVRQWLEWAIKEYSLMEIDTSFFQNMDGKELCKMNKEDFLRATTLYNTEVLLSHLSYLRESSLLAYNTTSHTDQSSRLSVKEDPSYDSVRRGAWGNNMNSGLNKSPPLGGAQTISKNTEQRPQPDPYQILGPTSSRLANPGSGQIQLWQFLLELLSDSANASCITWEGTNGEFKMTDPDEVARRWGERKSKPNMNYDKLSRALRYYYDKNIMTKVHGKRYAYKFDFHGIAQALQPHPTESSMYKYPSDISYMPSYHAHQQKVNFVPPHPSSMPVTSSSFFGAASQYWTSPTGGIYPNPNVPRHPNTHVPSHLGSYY
An outline of the steps:
(§1)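 In yeast, human transcription factors were expressed with a GST fusion, then pulled down on glutathione beads and given DNA barcodes. Pooled with a tag-only sample, they were exposed to 200 nmole of a 16-mer random double-stranded DNA library (Tris/NaCl/DTT/glycerol buffer, room temperature, 30 min), washed, crosslinked with 0.1% formaldehyde, proximity-ligated using BsaI/T4 ligase for 1 h at 37 °C, PCR-amplified and read on an Illumina NextSeq500. Each hexamer's frequency of reads for a factor, divided by the matching frequency for the tag-only sample, gives the binding signal.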

The target in the next experiment is T2, ELK1 (Homo sapiens, UniProt P19419 1-428).
T2 sequence: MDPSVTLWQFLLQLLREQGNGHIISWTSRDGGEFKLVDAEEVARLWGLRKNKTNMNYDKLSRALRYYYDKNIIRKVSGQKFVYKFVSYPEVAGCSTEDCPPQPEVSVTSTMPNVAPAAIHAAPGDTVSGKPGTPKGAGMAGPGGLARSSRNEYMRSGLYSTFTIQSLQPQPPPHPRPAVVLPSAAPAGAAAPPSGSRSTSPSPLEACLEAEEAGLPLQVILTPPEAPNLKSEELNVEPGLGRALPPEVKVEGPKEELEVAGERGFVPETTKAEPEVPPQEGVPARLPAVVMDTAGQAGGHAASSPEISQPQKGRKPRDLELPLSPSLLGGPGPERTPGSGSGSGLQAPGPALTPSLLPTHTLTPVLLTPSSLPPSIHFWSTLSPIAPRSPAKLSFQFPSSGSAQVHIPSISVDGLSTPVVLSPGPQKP
The method, boiled down: as §1

The next experiment has as its target T3, GABPA (Homo sapiens, UniProt Q06546 1-454).
T3 sequence: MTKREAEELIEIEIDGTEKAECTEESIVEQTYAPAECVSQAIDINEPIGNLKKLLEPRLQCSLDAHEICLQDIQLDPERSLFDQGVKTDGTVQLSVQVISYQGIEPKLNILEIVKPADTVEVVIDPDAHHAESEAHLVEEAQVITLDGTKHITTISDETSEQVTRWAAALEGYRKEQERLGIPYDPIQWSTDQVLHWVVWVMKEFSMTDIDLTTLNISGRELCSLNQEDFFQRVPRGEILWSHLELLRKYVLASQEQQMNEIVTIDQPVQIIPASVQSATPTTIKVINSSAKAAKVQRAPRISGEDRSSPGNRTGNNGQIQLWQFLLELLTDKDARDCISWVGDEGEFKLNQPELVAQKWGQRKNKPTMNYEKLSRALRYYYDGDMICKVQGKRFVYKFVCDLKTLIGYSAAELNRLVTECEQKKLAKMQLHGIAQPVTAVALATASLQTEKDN
The method, boiled down: as §1

The target in another experiment is T4, ERG (Homo sapiens, UniProt P11308 1-479).
T4 sequence: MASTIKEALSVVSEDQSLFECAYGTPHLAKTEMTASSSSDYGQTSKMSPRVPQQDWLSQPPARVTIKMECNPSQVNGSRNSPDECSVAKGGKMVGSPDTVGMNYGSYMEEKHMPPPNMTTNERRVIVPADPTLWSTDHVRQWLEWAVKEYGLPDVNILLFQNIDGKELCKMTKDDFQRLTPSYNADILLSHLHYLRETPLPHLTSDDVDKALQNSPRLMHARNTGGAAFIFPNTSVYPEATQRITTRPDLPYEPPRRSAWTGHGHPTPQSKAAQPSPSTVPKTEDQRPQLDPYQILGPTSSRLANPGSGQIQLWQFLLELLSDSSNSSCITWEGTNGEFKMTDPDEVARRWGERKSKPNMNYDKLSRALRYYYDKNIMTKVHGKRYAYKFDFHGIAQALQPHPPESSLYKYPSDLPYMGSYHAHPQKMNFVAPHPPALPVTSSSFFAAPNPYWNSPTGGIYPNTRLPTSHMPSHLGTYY
An outline of the steps: as §1

Another experiment has as its target ELF1 (Homo sapiens, UniProt P32519 1-619). The method, boiled down: as §1
The target in the next experiment is T5, EHF (Homo sapiens, UniProt Q9NZC4 1-300).
T5 sequence: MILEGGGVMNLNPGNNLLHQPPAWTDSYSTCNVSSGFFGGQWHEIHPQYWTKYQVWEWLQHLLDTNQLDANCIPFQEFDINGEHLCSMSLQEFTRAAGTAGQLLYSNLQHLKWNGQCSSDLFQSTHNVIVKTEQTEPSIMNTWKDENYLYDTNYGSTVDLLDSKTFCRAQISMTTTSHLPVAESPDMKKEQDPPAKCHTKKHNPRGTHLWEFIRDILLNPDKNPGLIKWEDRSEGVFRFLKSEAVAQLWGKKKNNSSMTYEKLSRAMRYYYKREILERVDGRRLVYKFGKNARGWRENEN
An outline of the steps:
as §1

A further experiment has as its target SPI1 (Homo sapiens, UniProt P17947 1-270). An outline of the steps:
as §1

Another experiment deals with SPIB (Homo sapiens, UniProt Q01892 1-262). The method, boiled down: as §1
Another experiment addresses T6, ELK3 (Homo sapiens, UniProt P41970 1-407).
T6 sequence: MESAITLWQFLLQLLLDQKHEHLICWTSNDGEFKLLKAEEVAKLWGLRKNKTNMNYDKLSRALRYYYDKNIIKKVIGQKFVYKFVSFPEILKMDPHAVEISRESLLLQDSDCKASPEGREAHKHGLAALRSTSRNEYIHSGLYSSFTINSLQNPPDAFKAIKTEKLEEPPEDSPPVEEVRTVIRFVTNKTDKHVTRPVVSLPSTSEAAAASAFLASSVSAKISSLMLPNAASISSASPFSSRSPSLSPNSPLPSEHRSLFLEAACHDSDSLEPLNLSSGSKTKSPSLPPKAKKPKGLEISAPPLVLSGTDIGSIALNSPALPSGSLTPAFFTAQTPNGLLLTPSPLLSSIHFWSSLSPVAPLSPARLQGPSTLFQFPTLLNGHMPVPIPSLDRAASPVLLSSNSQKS
The method, boiled down: as §1

SPIB, sequence (Q01892 whole entry): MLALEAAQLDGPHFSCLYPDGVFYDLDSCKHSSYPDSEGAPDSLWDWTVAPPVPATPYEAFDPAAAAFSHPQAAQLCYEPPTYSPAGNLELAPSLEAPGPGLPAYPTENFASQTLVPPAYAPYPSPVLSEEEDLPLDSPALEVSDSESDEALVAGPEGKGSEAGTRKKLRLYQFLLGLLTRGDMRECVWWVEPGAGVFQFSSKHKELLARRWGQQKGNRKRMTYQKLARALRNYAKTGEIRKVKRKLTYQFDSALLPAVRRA
ELF1, sequence (P32519 whole entry): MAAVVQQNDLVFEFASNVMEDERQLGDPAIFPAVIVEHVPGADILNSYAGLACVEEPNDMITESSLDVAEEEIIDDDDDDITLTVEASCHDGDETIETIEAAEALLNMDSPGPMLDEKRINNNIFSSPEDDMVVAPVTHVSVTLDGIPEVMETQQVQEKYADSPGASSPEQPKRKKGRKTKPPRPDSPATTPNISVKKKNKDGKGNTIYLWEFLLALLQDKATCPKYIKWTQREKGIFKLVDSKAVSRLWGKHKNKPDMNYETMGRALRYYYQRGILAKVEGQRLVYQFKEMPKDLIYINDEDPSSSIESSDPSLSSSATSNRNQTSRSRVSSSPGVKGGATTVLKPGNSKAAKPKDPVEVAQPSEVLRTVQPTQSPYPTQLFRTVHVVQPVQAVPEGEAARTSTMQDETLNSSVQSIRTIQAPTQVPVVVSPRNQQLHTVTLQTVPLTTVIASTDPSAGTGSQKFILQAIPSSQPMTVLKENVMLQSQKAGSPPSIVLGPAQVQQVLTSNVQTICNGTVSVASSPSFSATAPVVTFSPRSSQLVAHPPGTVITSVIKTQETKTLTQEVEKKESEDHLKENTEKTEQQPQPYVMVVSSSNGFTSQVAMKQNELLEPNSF

For the sequence CGCTCT, the binding signal with FLI1 was 1.39 fold enrichment (6-mer frequency, TF over GST control); in the experiment with ELK1, 1.25 fold enrichment (6-mer frequency, TF over GST control); with GABPA it was 1.34 fold enrichment (6-mer frequency, TF over GST control); in the experiment with ERG, 1.21 fold enrichment (6-mer frequency, TF over GST control); with ELF1 it was 1.3 fold enrichment (6-mer frequency, TF over GST control); with EHF, 1.21 fold enrichment (6-mer frequency, TF over GST control). Moreover, the binding signal in the experiment with SPI1 is 1.21 fold enrichment (6-mer frequency, TF over GST control); with SPIB, 1.16 fold enrichment (6-mer frequency, TF over GST control); in the experiment with ELK3 it was 1.18 fold enrichment (6-mer frequency, TF over GST control).
